Sampled rows, rich in hits. Any-hit rate of the full collection: about 1.4%.
A3G deaminase – inhibitors of human APOBEC3G DNA deaminase; recombinant A3G, ssDNA deamination FAM/TAMRA fluorescence; inhibition, % at 20 µM; 330,000 tested, 0.28% active;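 active = inhibition of at least 40% at 20 µM, with no more than 30% in the related APOBEC3A deaminase screen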
FAS-TE inh – FAS thioesterase (human) inhibition; P49327; recombinant FAS-TE, OMFH fluorogenic substrate, fluorescence endpoint; inhibition, % at 15 µM; 360,000 tested, 0.67% active; AID 602261;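 active = compounds whose normalised, plate-corrected inhibition of enzyme fluorescence in the single-dose primary screen is 50% or more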
A3A deaminase – inhibitors of human APOBEC3A DNA deaminase; P31941; recombinant A3A, FAM/TAMRA ssDNA deamination fluorescence; inhibition, % at 20 µM; 330,000 tested, 0.41% active;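 active = at least 40% inhibition at 20 µM here, with at most 30% in a related deaminase screen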
GC-B act – GC-B (human) receptor activation. activation, % at 10 µM. P20594. 370,000 tested, 0.11% active. HEK293-GC-B cells, CNP EC30, cGMP TR-FRET; 0% at EC30 CNP, 100% saturating CNP;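 active = activation at 10 µM reaching about 35% in either raw or pattern-adjusted values, limit read from the data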
GC-A act – GC-A (human) enzyme activation | HEK293 GC-A cells, cGMP TR-FRET, EC30 ANP; 0% at EC30 ANP, 100% saturating ANP | activation, % at 10 µM | P16066 | 370,000 tested, 0.14% active; in the data active = activation above about 40%
A3A conf – confirmation of human APOBEC3A DNA deaminase inhibitors. shares compounds with A3A deaminase. recombinant A3A, ssDNA deaminase UDG fluorescence assay. inhibition, % at 20 µM. 1,400 tested, 63% active. AID 493151;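 active = inhibition reaching a set limit, 80% of the first screen's cutoff, at 20 µM in any replicate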
UDG ctr A3A – counter-screen for APOBEC3A inhibitors: UDG; shares compounds with A3A deaminase; UDG counterscreen, FAM/TAMRA uracil oligo fluorescence; inhibition, % at 20 µM; 1,000 tested, under 10 active; call rule not given here
Each line names hits and unclear results; the compound was inactive in the other large screens (follow-up assays come after a bar, where shown).

CC[n+]1cccc(-c2nc3ccccc3s2)c1	A3A deaminase 53.0 | A3A conf 64.3 | UDG ctr A3A inactive
CC1CCN(C(=O)CCc2ccc(S(=O)(=O)NC(C)C)cc2)CC1	A3A deaminase 51 | A3A conf inactive | UDG ctr A3A inactive
COC(=O)C1=C(C)N(Cc2ccc(Br)cc2)C(=S)NC1c1cccc(F)c1 (stereo not drawn)	none (no result: A3G deaminase, FAS-TE inh, A3A deaminase)
O=C(CNSc1ccc([N+](=O)[O-])cc1[N+](=O)[O-])OCc1ccccc1	none (no result: A3G deaminase, FAS-TE inh, A3A deaminase)
COC(=O)[C@]12C[C@H](CC(=O)N3CCOCC3)C(=O)N(Cc3ccco3)C1=C[C@H](C(C)(C)C)O[C@@H]2C	none (no result: A3G deaminase, FAS-TE inh, A3A deaminase)
COc1ccc(C(C(=O)NCCC(C)C)N(CCO)C(=O)c2snc(C(N)=O)c2N)cc1OC (stereo not drawn)	none
Cc1cc(C=O)c(C)n1-c1cc(C(=O)O)cc(C(=O)O)c1	A3A deaminase 63.7 | A3A conf 63.9 | UDG ctr A3A inactive
COc1ccc(C(C(=O)NCCC(C)C)N(CCO)C(=O)c2snc(C(N)=O)c2N)cc1 (stereo not drawn)	A3A deaminase 76.6 | A3A conf inactive
C[C@@H]1CN([C@@H](C)CO)C(=O)CCCn2cc(nn2)CO[C@H]1CN(C)C(=O)Nc1ccc(C(F)(F)F)cc1	none (no result: A3G deaminase, FAS-TE inh, A3A deaminase)
CC(C)(C)S(=O)(=O)N1C[C@@H]2CC(=O)C(CCO)=C2[C@H]1CCO	none (no result: A3G deaminase, FAS-TE inh, A3A deaminase)
COc1ccc(CN2C[C@H](COCc3ccccc3)Oc3cccc(Oc4ccc(C(C)C)cc4)c3S2(=O)=O)cc1	none (no result: A3G deaminase, FAS-TE inh, A3A deaminase)
CCC(Oc1ccccc1OC)C(=O)Nc1ccc2c(c1)OCCO2 (stereo not drawn)	none (no result: A3G deaminase, A3A deaminase) | A3A conf 57
CCOc1ccc(C(=O)CSc2nnc(SCc3ccc(Cl)cc3)s2)cc1	none (no result: A3G deaminase, FAS-TE inh, A3A deaminase)
c1cc[n+](CCC[n+]2ccccc2)cc1	A3A deaminase 71.1 | A3A conf 88.1 | UDG ctr A3A inactive
O=[N+]([O-])c1cc(/C=N/n2c(-c3cccnc3)n[nH]c2=S)ccc1Cl	none
C[C@H]1[C@@H](OC(=O)Nc2cccc(C(F)(F)F)c2)CC[C@@]23CCCN2C(=O)CCC[C@@H]13	none (no result: A3G deaminase, FAS-TE inh, A3A deaminase)
Cc1ccccc1/C=C/c1cccc[n+]1C	A3A deaminase 84 | A3A conf 69 | UDG ctr A3A inactive
CC[C@H](NC(=O)[C@@H](Cc1ccccc1)NC(=O)[C@H]1O[C@@H](n2cnc3c(=O)[nH]c(N)nc32)[C@H](O)[C@@H]1O)c1ccccc1	none (no result: A3G deaminase, FAS-TE inh, A3A deaminase)
CC1(C#CC[N+]2(C)CCCCC2)CCC2C(O1)c1ccccc1OC2(C)C (stereo not drawn)	A3A deaminase 74.7 | A3A conf 60.8 | UDG ctr A3A inactive
CCSc1ccc2cc(OC)ccc2[n+]1CC	A3A deaminase 78.1 | A3A conf 69.7 | UDG ctr A3A inactive
CC(=O)c1ccc2c3c(cccc13)C(=O)N(c1c(C)nn(C)c1C)C2=O	A3A deaminase 48.4 | A3A conf inactive
Oc1ccc(-c2cn3c(n2)SCC3)cc1	none
C[n+]1ccccc1/C=C/c1ccc(C#N)cc1	none (no result: A3G deaminase, A3A deaminase)
C/C(C=NNC(=O)CSc1nnc(-c2ccccc2)n1-c1ccc(C)cc1)=C\c1ccco1	none (no result: A3G deaminase, FAS-TE inh, A3A deaminase)
O=[N+]([O-])c1ccc(CN2CCN(c3ccccc3Cl)CC2)o1	A3A deaminase 53.7 | A3A conf inactive
Cc1cc(O)c(CN(C)C)c2c1C(=O)/C(=C/c1ccco1)O2	A3A deaminase 48 | A3A conf 15 | UDG ctr A3A inactive
CCCOc1cccc(C2C(C(=O)c3cc4ccccc4o3)=C(O)C(=O)N2c2cc(C)on2)c1 (stereo not drawn)	A3A deaminase 57.4 | A3A conf inactive | UDG ctr A3A inactive
CC(C)NS(=O)(=O)c1ccc(CCC(=O)N2CCc3ccccc3C2)cc1	none
Cc1c(C(=O)OCC(=O)N2CCC(C)CC2)oc2ccccc12	none
O=C1C2C(c3ccccc3)C=CC(c3ccccc3)C2C(=O)N1c1ccncc1 (stereo not drawn)	none
C[N+](C)(C)CCN1C(=O)CSC1=O	A3A deaminase 55.1 | A3A conf 48.2 | UDG ctr A3A inactive
CC(C)CNc1cccc2c1S(=O)(=O)N(Cc1cn(Cc3ccc(C(F)(F)F)cc3)nn1)Cc1ccccc1O2	none (no result: A3G deaminase, FAS-TE inh, A3A deaminase)

Assay outcomes from PubChem BioAssay.
